Screening results: PubChem BioAssay, several laboratories
Sampled rows, rich in hits. Any-hit rate of the full collection: about 4.6%.
ADAM10 inh = inhibits human ADAM10; O14672; recombinant ADAM10, EDANS/DABCYL FRET peptide cleavage, 3 h; inhibition, % at 7 µM; 370,000 tested, 0.62% active;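 active = inhibition above a per-campaign cutoff equal to the mean of compounds falling between control-based bounds plus 3 SD, cut at about 20% in these data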;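 note: 0% = DMSO wells while the 100% control is not disclosed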
ADAM17 inh = inhibitors of human ADAM17; 370,000 tested, 0.83% active; inhibition, % at 6.95 µM; P78536; recombinant ADAM17, EDANS/DABCYL FRET peptide cleavage;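 active = inhibition above the mean of compounds lying between control limits plus 3 SD, set per campaign, cut at about 8.5% in these data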;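 note: 0% = DMSO-only wells as the low control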
GRIN3A LBD mod = modulates the human NR3A ligand-binding domain; NR3A LBD differential scanning fluorimetry, Tm shift; 0% = protein alone, 100% = glycine-bound protein; Tm shift relative to glycine control, % at 25 µM; 340,000 tested, 2.5% active;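 active = melting temperature shift of at least 10% of the positive control shift, at one fixed dose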
FAS TE block = blocks the thioesterase domain of human fatty acid synthase; recombinant FAS-TE, OMFH fluorogenic substrate, fluorescence endpoint; 360,000 tested, 0.67% active; inhibition, % at 15 µM; AID 602261; P49327;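 active = compounds whose normalised, plate-corrected inhibition of enzyme fluorescence in the single-dose primary screen is 50% or more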;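 note: 0% = DMSO with enzyme and 100% = substrate without enzyme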
KLK7 zymogen act = activates the human kallikrein-7 zymogen. P49862. purified proKLK7, EDANS-DABCYL substrate fluorescence; 100% is mature enzyme control, 0% vehicle. activation, % at 7 µM. 370,000 tested, 0.9% active. AID 652039;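 active = activation above the mean of all tested compounds plus 3 SD, computed per campaign excluding outliers beyond control limits, cut at about 13% in these data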
Target sequence (P49862 whole entry, looked up): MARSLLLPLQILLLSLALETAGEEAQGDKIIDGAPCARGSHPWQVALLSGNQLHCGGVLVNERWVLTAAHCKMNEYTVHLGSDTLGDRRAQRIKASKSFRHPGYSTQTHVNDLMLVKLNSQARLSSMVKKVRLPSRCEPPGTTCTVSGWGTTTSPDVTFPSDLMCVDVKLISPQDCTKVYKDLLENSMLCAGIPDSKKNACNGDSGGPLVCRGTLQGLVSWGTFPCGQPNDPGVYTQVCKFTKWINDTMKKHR
Starred values were filed as active, the others as inactive; i = inactive; x = not tested or not shown.

SMILES | ADAM10 inh | ADAM17 inh | GRIN3A LBD mod | FAS TE block | KLK7 zymogen act
C[C@H](CO)N1C[C@H](C)[C@@H](CN(C)C(=O)CCC(F)(F)F)OCc2cn(nn2)CCCC1=O | 5 | -2 | x | x | -1
COc1cc(C(=O)Nc2ccc(S(=O)(=O)NC(C)(C)C)cc2)cc(OC)c1OC | 1 | 3 | 2 | 2 | 0
Cc1ccn2c(C(=O)CSc3ccccc3Cl)c(C)nc2c1 | 5 | 0 | 14* | 1 | 0
CCN(Cc1nc2ccccc2c(=O)[nH]1)C(=O)COc1ccccc1Cc1ccccc1 | 8 | 5 | 11* | 14 | 1
O=C(COc1ccccc1F)Nc1cc(S(=O)(=O)Nc2cccc(Cl)c2)ccc1O | -11 | 4 | 27* | 2 | 0
O=C(O)c1ccccc1-c1ccc(/C=c2\sc3nc4cc(Br)cnc4n3c2=O)o1 | x | x | 16* | -5 | x
O=C(/C=C/c1ccc(Cl)c([N+](=O)[O-])c1)Nc1ccc(NC(=O)c2ccco2)cc1 | -35 | -4 | 33* | 12 | 1
COc1ccccc1N1C(=O)c2ccccc2NC1C(OC)OC (centres undefined) | -249 | -83 | -1 | -6 | 3
O=C1N=c2ccccc2=C1c1sc(NS(=O)(=O)Cc2ccccc2)nc1O | -1 | -5 | -4 | 2 | 0
O=C(CSc1nnc(-c2ccc(O)cc2)n1Cc1ccco1)c1cccs1 | 3 | -1 | -3 | -2 | 0
COC(=O)[C@@]12CCCCC=C1N(CCc1ccc(Cl)cc1)C(=O)[C@H]2CC(=O)NCCc1ccccc1OC | -4 | -3 | x | x | 0
CCCCc1ccc(NC(=S)Nc2ccc(Nc3ccc(OC)cc3)cc2)cc1 | 9 | 4 | 12* | 23 | -1
COc1ccc(NC(=O)c2cc3ccccc3o2)cc1OC | -1 | -1 | 26* | 1 | -1
Cn1c(=O)c2cc(NC(=O)CCc3cccnc3)ccc2n1Cc1cccc(C(F)(F)F)c1 | i | -444 | x | -3 | 5
COc1ccc(OC)c(-c2csc(NC(=O)Cc3ccccc3)n2)c1 | 6 | 6 | 1 | 21 | 1
O=C(N[C@H](C(=O)N1CCC[C@H]1C(=O)NC1CCCC1)C1CCCCC1)c1cccs1 | -4 | 0 | x | x | 0
COC(=O)[C@]12C[C@H](CC(=O)N3CCCC3)C(=O)N(Cc3ccc(Cl)cc3Cl)C1=C[C@H](C(C)(C)C)O[C@@H]2C | 13 | 7 | x | x | 0
c1ccc(CSc2ccc(-c3cccs3)nn2)nc1 | -13 | -5 | 1 | 2 | 0
O=C(CSc1nnc(-c2cccnc2)n1-c1ccccc1)Nc1ccc(OCc2ccccc2)cc1 | 7 | 4 | x | x | 1
COc1cc(/C=C/c2nc3ccccc3c(=O)[nH]2)cc(Br)c1O | -4 | -6 | 23* | 0 | 0
CN(C(=O)c1ccc(NC(=O)Cc2ccc(NC(=O)C3CCN(S(=O)(=O)c4cccc([N+](=O)[O-])c4)CC3)cc2)cc1)C1CCCC1 | 2 | 0 | 10* | 14 | 0
CCOC(=O)[C@]12CCCC=C1N(Cc1ccc(OC)cc1)C(=O)[C@@H]2CC(=O)NCCc1ccccc1OC | 6 | 2 | x | x | 9
Cc1ccc(-c2c(C(=O)N/N=C/c3ccncc3)nnn2-c2nonc2N)cc1 | 1 | -3 | 1 | -8 | 0
CCOC(=O)/C(=N\Nc1cc(C(F)(F)F)ccc1Cl)N(CC)CC | 4 | 4 | 15* | 15 | 0
COc1ccc(C(=O)c2[nH]c(N)c(C(=O)c3c[nH]c4ccccc34)c2-c2ccc(F)c(OC)c2)cc1 | 4 | 1 | x | x | -2
SMILES | ADAM10 inh | ADAM17 inh | GRIN3A LBD mod | FAS TE block | KLK7 zymogen act
CCOC(=O)CSc1nnc(Cc2ccc(OC)cc2)n1-c1ccccc1 | 10 | 0 | 0 | -2 | 0
CCO[C@@H]1OC(C(=O)N2CCN(Cc3ccccc3)CC2)=C[C@H](c2cn(C(C)=O)c3ccccc23)[C@H]1CCCO | 7 | 0 | 12* | 8 | 0
CC(C)CCNC(=O)C1COC(O)(C(Cc2ccccc2)NC(=O)[C@@H](NC(=O)OCc2ccccc2)C(C)C)CN1 (some centres undefined) | -5 | -3 | x | x | x
Cc1ccnc(NC(=O)CCC2COc3ccccc3O2)c1 (centres undefined) | 2 | -5 | 0 | 2 | 0
COc1cccc(/C=N/NC(=O)c2[nH]nc3c2CCc2ccccc2-3)c1 | -7 | 3 | 26* | 16 | 1
Cc1cccc(C(=O)Oc2ccccc2/C=N/Nc2ccc([N+](=O)[O-])cc2)c1 | -7 | -1 | 14* | 29 | 0
FC(F)Oc1ccc(NC(=S)NC2CCSc3ccccc32)cc1 (centres undefined) | 12 | 5 | 17* | 31 | 0
